A selection: hits, their analogues and other compounds. The true share with any hit is near 0.59%.
Mtb hypoxia rep: inhibitors of hypoxia-regulated fluorescent reporter in Mycobacterium tuberculosis; AID 1159583; fluorescence inhibition, % (no concentration beside the values); M. tuberculosis hypoxia-regulated fluorescent reporter, fluorescence; actives 0.1% (n = 300,000); in the data active = fluorescence inhibition mostly above about 23%, no sharp cut-off; inactive = mostly below about 17%
VHR inh abs: inhibitors of human VHR1 phosphatase (DUSP3); P51452; inhibition, % at 13.3 µM; recombinant VHR phosphatase, pNPP absorbance; actives 0.52% (n = 290,000); AID 1654; in the data active = inhibition above about 50%
Rv3671c protease: inhibits the M. tuberculosis serine protease Rv3671c; inhibition, % at 5.96 µM; actives 0.048% (n = 320,000); in the data active = inhibition above about 38%;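 also: extracellular domain of Rv3671c used as enzyme; 0% = enzyme with DMSO and 100% = no enzyme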
Mtb betalactam: beta-lactam sensitization of Mtb H37Rv. M. tuberculosis H37Rv growth with meropenem, percent inhibition. inhibition, % at 25 µM. actives 0.27% (n = 330,000); call rule not given here;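 also: growth measured after seven days incubation then overnight dye step; 0% = bacteria only wells and 100% = bacteria with antibiotic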
Mtb UGM inh: Mtb UDP-galactopyranose mutase inhibition | inhibition, % at 10 µM | purified UGM, fluorescence polarization probe displacement | actives 0.06% (n = 320,000) | P9WIQ1; in the data active = inhibition above about 10%, passing the limit was not always enough
Target sequence (P9WIQ1 whole entry, looked up): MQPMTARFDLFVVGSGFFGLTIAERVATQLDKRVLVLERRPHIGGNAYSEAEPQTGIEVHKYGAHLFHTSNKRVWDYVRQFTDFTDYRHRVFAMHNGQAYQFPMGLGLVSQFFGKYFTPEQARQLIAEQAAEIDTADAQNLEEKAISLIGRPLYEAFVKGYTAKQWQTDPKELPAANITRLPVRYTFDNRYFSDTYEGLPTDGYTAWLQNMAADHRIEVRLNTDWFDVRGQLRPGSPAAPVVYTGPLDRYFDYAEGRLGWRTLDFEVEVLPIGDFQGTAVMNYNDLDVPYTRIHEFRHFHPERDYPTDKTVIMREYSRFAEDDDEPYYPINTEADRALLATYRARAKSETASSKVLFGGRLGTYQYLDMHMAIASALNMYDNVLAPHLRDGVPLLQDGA
An asterisk follows results filed as active.

`O=c1cc2c(=O)oc3cc(O)c(O)oc3c2c(O)c1O` gave Mtb hypoxia rep 3 and VHR inh abs 112*.
CCOC(=O)c1nc(NNC(=O)c2ccc([N+](=O)[O-])cc2)sc1C was read as Mtb hypoxia rep -5, VHR inh abs 51*, Rv3671c protease -4, Mtb betalactam 8 and Mtb UGM inh 1.
Screening Cc1ccc(C(O)(C(=O)NNc2ccc3ccccc3n2)c2ccc(C)cc2)cc1 returned Mtb hypoxia rep 2, VHR inh abs 18, Rv3671c protease 3, Mtb betalactam 52 and Mtb UGM inh 0.
CC(=O)c1sc(NC(=O)c2ccc(Cl)cc2)nc1C was read as Mtb hypoxia rep 1, VHR inh abs 5, Rv3671c protease 4, Mtb betalactam -2 and Mtb UGM inh 2.
Screening Cc1ccc(NC(=O)/C(C#N)=C/c2ccc(C)s2)c(C)c1 returned Mtb hypoxia rep 13, VHR inh abs -32, Rv3671c protease -20, Mtb betalactam 0 and Mtb UGM inh 13*.
`Cc1cnc(C(=O)OCC(=O)Nc2cccc3ccccc23)cn1` gave Mtb hypoxia rep 26*, Rv3671c protease -5, Mtb betalactam -3 and Mtb UGM inh 1.
Screening NS(=O)(=O)c1ccc(NC(=O)COC(=O)CCc2ccc(S(=O)(=O)N3CCOCC3)cc2)cc1 returned Mtb hypoxia rep -4, VHR inh abs 10, Rv3671c protease -8, Mtb betalactam -6 and Mtb UGM inh 2.
Cc1ccnc(NC(=O)COC(=O)C23CC4CC(CC(C4)C2)C3)n1 was read as Mtb hypoxia rep 14, VHR inh abs 31, Rv3671c protease 2, Mtb betalactam -4 and Mtb UGM inh 3.
Screening Cc1ccc(N(CC(=O)NCc2ccc(F)cc2)C(=O)c2ccco2)cc1C returned Mtb hypoxia rep -10, VHR inh abs 28, Rv3671c protease -1, Mtb betalactam -2 and Mtb UGM inh 0.
CN(Cc1nc(-c2ccncc2)no1)S(=O)(=O)c1ccc(Cl)cc1 was read as Mtb hypoxia rep 5, VHR inh abs 51*, Rv3671c protease 2, Mtb betalactam -16 and Mtb UGM inh 1.
Screening O=C(O)/C=C\C(=O)Nc1ccc(N2CCN(c3cccc(Cl)c3)CC2)cc1 returned Mtb hypoxia rep -9, VHR inh abs 57*, Rv3671c protease -2, Mtb betalactam 30 and Mtb UGM inh 4.
`O=C(O)c1cnc(-c2ccccc2)nc1Oc1ccc(Cl)cc1` gave Mtb hypoxia rep 3, VHR inh abs 24, Rv3671c protease 5, Mtb betalactam -4 and Mtb UGM inh 3.
For O=C(O)c1ccccc1C(=O)OCCCCOC(=O)c1ccccc1C(=O)O the results were Mtb hypoxia rep 0, VHR inh abs 19, Rv3671c protease 2, Mtb betalactam 9 and Mtb UGM inh 11*.
`O=CN1CCCN(Cc2nc(Cc3ccccc3F)no2)CC1` gave Mtb hypoxia rep 13, VHR inh abs 8, Rv3671c protease 4, Mtb betalactam -9 and Mtb UGM inh 2.
For N/C(Cc1ccc([N+](=O)[O-])cc1)=N\OC(=O)c1ccccc1F the results were VHR inh abs 57*, Rv3671c protease -5, Mtb betalactam -11 and Mtb UGM inh 1.
For COc1cc2nncc(SC)c2cc1OC the results were Mtb hypoxia rep 15.
For Cc1nc(CN2CCC(c3ccccc3)CC2)cc(=O)[nH]1 the results were Mtb hypoxia rep 2, VHR inh abs 53*, Rv3671c protease 2, Mtb betalactam -1 and Mtb UGM inh 0.
Screening CCn1c(SCC(=O)N(C)c2ccccc2)nc2c([nH]c3ccccc32)c1=O returned Mtb hypoxia rep 0, VHR inh abs 53*, Rv3671c protease -15, Mtb betalactam -5 and Mtb UGM inh 1.
COc1ccc(CC(=O)Nc2ccc(C(=O)O)cc2NC(=O)Cc2ccc(OC)cc2)cc1 was read as Mtb hypoxia rep 13, VHR inh abs 57*, Rv3671c protease 1, Mtb betalactam -6 and Mtb UGM inh 1.
`Cc1ccc(C)c(C(=O)CCC(=O)Nc2ccc(N3CCN(C)CC3)cc2C)c1` gave Mtb hypoxia rep -7, Rv3671c protease -3, Mtb betalactam 10 and Mtb UGM inh 0.
For CCN(CC)S(=O)(=O)c1ccc2c(c1)c(=O)c(C(=O)NCc1ccco1)cn2C the results were Mtb hypoxia rep -2, VHR inh abs 11, Rv3671c protease -3, Mtb betalactam 2 and Mtb UGM inh 12*.
